# Measurements: the supplement of paper PMC10849652
# Of roughly 8,800 targets only a part is listed; those with a hit were picked by preference. About 0.5% of all pairs of compound and target were hits. Values without a mark were called inactive.
# Tests used:
# Experiment in all cases: log2 fold change, soluble protein after heating vs DMSO (PISA); higher = thermal stabilisation; K562 lysate, 10 uM; active = over 0.2 and 3.5 SD of the protein, either way, in both replicates (recomputed)
# [1] = compound: CCCS(=O)(=O)Nc1ccc(F)c(C(=O)c2c[nH]c3ncc(Cl)cc23)c1F
# How it was run: (§1)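 The values are log-two fold changes in thermal stability compared with solvent controls and come from duplicates. They were obtained by TMTpro 16plex LC-MS/MS, with channel sums equalised, on the supernatant after 21,000xg for 90 min. That supernatant came from crude K562 extract at 1 mg/mL protein treated with 10 μM compound for 30 min, heated for 3 min across 48°C-58°C, pooled and brought to 0.5% NP-40 at 4°C.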
# barasertib = compound: CCN(CCCOc1ccc2c(Nc3cc(CC(=O)Nc4cccc(F)c4)[nH]n3)ncnc2c1)CCOP(=O)(O)O [barasertib]
# How it was run: as §1
# volasertib = compound: CC[C@@H]1C(=O)N(C)c2cnc(Nc3ccc(C(=O)N[C@H]4CC[C@H](N5CCN(CC6CC6)CC5)CC4)cc3OC)nc2N1C(C)C [volasertib]
# How it was run: as §1
# [2] = compound: CCn1c(C(=O)N(C2CC2)C2CC2)cc2c3c(ncn3C)c(Nc3cc(C)n(C)n3)nc21
# How it was run: as §1
# [3] = compound: CCn1cc(-c2ccnc3[nH]c(-c4cccc(CN(C)C)c4)cc23)c(-c2ccc(NC(=O)N(C)C)cc2)n1
# How it was run: as §1
# [4] = compound: CN1CCC(CNc2ccc3ncc(-c4cccc(OC(F)(F)F)c4)n3n2)CC1
# How it was run: as §1
# saracatinib = compound: CN1CCN(CCOc2cc(OC3CCOCC3)c3c(Nc4c(Cl)ccc5c4OCO5)ncnc3c2)CC1 [saracatinib]
# How it was run: as §1
# sotrastaurin = compound: CN1CCN(c2nc(C3=C(c4c[nH]c5ccccc45)C(=O)NC3=O)c3ccccc3n2)CC1 [sotrastaurin]
# How it was run: as §1
# vemurafenib = compound: CCCS(=O)(=O)Nc1ccc(F)c(C(=O)c2c[nH]c3ncc(-c4ccc(Cl)cc4)cc23)c1F [vemurafenib]
# How it was run: as §1
# [5] = compound: CC[C@@H]1C(=O)N(C)c2cnc(Nc3ccc(C(=O)NC4CCN(C)CC4)cc3OC)nc2N1C1CCCC1
# How it was run: as §1
# UniProt Q16527, sequence (Q16527 whole entry, looked up): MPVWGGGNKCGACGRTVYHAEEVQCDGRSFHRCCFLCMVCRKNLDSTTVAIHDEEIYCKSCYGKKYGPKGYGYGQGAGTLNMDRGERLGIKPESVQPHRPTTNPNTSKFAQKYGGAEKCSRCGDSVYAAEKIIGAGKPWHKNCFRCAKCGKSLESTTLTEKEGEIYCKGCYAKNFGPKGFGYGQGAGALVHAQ
# UniProt Q9NYP3, sequence (Q9NYP3 whole entry, looked up): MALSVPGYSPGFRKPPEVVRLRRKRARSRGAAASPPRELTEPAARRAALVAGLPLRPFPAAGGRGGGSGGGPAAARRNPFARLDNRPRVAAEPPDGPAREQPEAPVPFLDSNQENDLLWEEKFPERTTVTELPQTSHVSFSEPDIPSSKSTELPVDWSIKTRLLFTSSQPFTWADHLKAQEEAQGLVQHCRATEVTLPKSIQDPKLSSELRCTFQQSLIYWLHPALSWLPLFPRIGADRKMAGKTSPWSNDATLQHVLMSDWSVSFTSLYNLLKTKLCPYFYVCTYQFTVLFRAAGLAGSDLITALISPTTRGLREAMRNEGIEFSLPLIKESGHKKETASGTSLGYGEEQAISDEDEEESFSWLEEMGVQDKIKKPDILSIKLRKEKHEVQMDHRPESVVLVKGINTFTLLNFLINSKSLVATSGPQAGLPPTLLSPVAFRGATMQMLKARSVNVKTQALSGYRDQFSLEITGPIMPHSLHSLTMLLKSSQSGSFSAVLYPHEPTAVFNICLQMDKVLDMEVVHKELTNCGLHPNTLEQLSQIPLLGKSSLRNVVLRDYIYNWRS
# UniProt O75534, sequence (O75534 whole entry, looked up): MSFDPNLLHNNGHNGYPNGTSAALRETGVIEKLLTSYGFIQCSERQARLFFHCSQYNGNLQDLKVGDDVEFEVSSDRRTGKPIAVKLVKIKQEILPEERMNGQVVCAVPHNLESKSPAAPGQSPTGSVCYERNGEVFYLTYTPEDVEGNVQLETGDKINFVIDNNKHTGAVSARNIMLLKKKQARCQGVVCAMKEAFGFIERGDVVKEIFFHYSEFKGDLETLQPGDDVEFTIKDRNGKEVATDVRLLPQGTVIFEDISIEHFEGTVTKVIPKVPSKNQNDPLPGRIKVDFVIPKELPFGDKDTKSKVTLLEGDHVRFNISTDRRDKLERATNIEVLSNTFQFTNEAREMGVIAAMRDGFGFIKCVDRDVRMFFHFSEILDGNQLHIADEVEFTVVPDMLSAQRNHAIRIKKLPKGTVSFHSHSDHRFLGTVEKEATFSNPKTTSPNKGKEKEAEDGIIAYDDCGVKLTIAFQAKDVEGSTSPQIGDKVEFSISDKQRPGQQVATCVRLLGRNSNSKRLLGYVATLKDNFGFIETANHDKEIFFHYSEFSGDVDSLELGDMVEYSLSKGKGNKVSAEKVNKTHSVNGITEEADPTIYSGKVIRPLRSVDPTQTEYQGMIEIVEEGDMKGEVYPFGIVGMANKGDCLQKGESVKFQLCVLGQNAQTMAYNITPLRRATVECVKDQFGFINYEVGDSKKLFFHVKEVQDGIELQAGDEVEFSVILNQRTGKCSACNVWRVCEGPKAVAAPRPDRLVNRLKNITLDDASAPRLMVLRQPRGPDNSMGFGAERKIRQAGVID
# UniProt Q9UBU7, sequence (Q9UBU7 whole entry, looked up): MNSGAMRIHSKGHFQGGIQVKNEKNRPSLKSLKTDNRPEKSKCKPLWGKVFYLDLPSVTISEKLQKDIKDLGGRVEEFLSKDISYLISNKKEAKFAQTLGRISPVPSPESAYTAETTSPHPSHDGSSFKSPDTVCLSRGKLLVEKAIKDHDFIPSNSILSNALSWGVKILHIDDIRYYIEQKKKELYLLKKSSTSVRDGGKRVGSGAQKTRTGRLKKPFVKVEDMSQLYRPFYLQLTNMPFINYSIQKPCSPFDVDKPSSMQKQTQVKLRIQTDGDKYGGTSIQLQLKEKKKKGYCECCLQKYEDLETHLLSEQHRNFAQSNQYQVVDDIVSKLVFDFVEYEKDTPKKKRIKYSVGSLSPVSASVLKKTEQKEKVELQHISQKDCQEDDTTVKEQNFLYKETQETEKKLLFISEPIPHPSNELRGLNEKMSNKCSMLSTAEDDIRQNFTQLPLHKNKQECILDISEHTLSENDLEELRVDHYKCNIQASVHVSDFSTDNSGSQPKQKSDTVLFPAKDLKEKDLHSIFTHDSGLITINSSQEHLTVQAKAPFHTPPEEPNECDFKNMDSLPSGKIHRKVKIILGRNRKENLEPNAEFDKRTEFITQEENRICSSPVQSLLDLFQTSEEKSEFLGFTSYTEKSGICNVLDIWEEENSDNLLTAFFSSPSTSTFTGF
# UniProt Q9Y600, sequence (Q9Y600 whole entry, looked up): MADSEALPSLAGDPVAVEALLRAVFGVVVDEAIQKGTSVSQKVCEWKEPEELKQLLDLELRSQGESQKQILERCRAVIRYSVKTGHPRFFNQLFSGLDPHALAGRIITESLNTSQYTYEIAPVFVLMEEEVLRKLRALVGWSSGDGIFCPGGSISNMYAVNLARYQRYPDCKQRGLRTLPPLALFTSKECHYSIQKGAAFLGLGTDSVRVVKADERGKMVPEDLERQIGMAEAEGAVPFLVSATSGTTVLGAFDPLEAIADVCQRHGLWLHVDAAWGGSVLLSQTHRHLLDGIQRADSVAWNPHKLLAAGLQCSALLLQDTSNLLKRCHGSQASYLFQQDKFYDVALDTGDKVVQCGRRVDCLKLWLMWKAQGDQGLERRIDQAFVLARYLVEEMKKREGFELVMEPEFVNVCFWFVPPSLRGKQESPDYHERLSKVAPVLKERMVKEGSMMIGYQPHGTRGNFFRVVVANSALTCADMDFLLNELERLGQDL
# UniProt P30622, sequence (P30622 whole entry, looked up): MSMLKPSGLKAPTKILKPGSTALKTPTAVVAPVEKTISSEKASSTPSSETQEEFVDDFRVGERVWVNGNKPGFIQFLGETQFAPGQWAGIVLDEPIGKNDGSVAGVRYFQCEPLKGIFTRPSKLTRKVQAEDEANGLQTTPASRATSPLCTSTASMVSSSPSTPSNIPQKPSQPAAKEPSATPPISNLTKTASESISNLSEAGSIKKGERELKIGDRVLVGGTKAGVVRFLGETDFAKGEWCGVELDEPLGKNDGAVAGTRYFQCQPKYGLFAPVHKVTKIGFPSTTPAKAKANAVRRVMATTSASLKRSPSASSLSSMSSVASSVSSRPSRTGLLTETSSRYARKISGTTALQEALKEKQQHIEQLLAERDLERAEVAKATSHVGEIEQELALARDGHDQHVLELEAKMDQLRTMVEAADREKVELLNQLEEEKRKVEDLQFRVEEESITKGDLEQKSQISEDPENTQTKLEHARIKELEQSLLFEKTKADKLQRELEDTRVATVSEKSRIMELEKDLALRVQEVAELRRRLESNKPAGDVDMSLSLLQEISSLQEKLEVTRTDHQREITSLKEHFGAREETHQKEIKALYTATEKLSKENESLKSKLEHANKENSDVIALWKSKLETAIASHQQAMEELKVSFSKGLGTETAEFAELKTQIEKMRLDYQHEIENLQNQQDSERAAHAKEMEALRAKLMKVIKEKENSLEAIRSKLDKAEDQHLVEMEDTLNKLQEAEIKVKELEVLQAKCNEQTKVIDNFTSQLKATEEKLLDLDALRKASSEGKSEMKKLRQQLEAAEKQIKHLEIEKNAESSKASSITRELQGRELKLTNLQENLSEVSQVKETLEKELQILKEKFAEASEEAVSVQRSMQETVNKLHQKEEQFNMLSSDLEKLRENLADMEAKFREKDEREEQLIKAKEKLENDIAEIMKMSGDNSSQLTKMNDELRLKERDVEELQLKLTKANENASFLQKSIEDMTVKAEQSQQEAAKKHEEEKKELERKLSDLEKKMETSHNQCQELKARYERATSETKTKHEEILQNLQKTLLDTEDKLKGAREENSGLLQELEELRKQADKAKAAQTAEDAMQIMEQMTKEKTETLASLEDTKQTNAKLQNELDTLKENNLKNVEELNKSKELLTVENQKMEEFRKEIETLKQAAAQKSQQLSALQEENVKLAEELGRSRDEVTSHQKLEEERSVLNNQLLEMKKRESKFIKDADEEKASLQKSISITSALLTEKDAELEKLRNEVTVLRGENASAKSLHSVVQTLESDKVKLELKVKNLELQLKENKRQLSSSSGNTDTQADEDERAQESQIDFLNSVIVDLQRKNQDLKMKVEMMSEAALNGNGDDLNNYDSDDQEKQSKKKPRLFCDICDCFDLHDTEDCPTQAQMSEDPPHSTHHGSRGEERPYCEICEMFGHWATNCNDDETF
# UniProt P50570, sequence (P50570 whole entry, looked up): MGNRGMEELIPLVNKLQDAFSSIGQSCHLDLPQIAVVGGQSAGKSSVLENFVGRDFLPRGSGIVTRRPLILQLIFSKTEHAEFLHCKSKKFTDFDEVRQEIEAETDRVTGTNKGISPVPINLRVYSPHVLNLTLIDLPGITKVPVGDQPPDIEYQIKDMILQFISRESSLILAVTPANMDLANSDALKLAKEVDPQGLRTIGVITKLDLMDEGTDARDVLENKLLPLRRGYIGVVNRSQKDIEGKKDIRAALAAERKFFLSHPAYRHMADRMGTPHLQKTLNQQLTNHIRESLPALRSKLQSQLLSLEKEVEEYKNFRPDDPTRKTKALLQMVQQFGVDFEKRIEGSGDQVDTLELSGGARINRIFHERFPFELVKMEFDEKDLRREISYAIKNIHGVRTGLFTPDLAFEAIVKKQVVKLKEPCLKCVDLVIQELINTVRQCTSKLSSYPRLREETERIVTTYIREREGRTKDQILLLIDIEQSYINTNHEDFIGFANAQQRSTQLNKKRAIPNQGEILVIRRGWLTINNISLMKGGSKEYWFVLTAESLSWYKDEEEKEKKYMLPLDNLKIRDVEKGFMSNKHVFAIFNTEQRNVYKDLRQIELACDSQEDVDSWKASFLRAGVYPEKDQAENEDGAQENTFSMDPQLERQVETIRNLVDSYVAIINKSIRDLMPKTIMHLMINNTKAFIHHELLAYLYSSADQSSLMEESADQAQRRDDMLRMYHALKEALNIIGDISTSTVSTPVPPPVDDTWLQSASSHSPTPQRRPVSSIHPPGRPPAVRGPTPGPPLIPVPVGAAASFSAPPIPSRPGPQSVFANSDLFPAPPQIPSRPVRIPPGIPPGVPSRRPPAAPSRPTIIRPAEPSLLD
Target,log2 fold change [1],log2 fold change (barasertib),log2 fold change (volasertib),log2 fold change [2],log2 fold change [3],log2 fold change [4],log2 fold change (saracatinib),log2 fold change (sotrastaurin),log2 fold change (vemurafenib),log2 fold change [5]
DONSON (UniProt Q9NYP3),0.017,-0.03,0.026,-0.036,-0.026,-0.206,0.013,0.016,,
CSNK1G3 isoform 4 (UniProt Q9Y6M4),-0.238,,0.111,,,,,,,
CXCL14 (UniProt O95715),,0.079,,,,,,,0.252,0.189
CNK3/IPCEF1 isoform 2 (UniProt G9CGD6),,,,0.078,-1.81 (active),0.506,0.053,,-0.062,0.056
CSRP2 (UniProt Q16527),,0.078,,,0.09,0.126,,-0.351 (active),,0.052
CSDE1 isoform 3 (UniProt O75534),-0.014,0.05,-0.193,0.113,-0.064,-0.104,,0.07,,
"CSNK2A1, A0A2R8Y4D6",0.107,,-0.325,,,,,,,
CLIP1 isoform 2 (UniProt P30622),0.112,-0.083,0.055,-0.04,-0.488,0.02,0.028,-0.026,,0.073
DNM2 isoform 4 (UniProt P50570),-0.001,,-0.031,-0.014,-0.153,0.021,-0.047,-0.031,,-0.018
CYP2S1 isoform 2 (UniProt Q96SQ9),0.136,,0.038,0.063,,,0.017,0.081,0.062,0.119
COL6A3 (UniProt P12111),,0.347,,0.086,0.254,-0.19,-0.039,0.031,,
CSNK1A1 isoform 3 (UniProt P48729),,,,-0.199,,,-0.175,,,
DBF4 (UniProt Q9UBU7),,0.054,,0.001,-0.003,-0.245,0.001,-0.004,0.001,-0.015
CYP4V2 (UniProt Q6ZWL3),-0.021,-0.021,0.05,-0.12,,,-0.076,-0.17,,
CSAD isoform 3 (UniProt Q9Y600),,0.456 (active),,0.001,,,,-0.003,,
CRLS1 (UniProt Q9UJA2),0.063,0.014,0.005,0.017,0.022,-0.301,,-0.008,,
CHMP4A (UniProt H0YIN6),0.049,-0.012,0.024,-0.495,-0.274,0.158,0.201,-0.088,,
CIC (UniProt I3L1Q4),,-0.169,,,,,,,,
